Reference: PubChem BioAssay (Tox21)
Where “and” joins values, the source holds several entries; their conditions need not be identical. Identical values can stand only once. Results filed as inconclusive are left out. Where a structure was tested more than once in an assay, its records may differ in their call. Calls of active or inactive are those of the source. Unless noted, the call rests on the fitted dose curve; in most records, active means well fitted curve in the direction sought with a large enough effect in the repeat runs; inconclusive means weak or mixed curves; inactive means no such curve, though single readings can be large; an effect the other way counts as inactive or inconclusive.

Experiments:
[1] = qHTS assay to identify small molecule agonists of the RXR signaling pathway - cell viability counter screen (AID 1159529); further: nearly all actives have a fitted effect of over 50% in size
Summary of the method: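 Luminescence from CellTiter-Glo (30 min, RT) measured viability in the same wells as the beta-lactamase reporter readout. Cells: GeneBLAzer RXR-alpha HEK 293T, 2% charcoal-stripped FBS. Compound exposure 16 hr, 37 C.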

[2] = qHTS assay to identify small molecule antagonists of the retinoid acid receptor (RAR) signaling pathway - cell viability counter screen (AID 1159551); further: nearly all actives have a fitted effect of over 35% in size; further: potency means the concentration at half of the fitted maximal effect
Summary of the method: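 C3RL4 RARE-luciferase cells, 1,000/well, incubated overnight, then dosed with compound plus 1 uM retinol (final). After 6 hr at 37 C, viability read by CellTiter-Glo ATP luminescence following 30 min at room temperature.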

[3] = qHTS assay to identify small molecule antagonists of the retinoic acid receptor (RAR) signaling pathway (AID 1159552; further: nearly all actives have a fitted effect of over 50% in size; further: potency means the concentration at half of the fitted maximal effect)
Summary of the method: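 Luminescence from a RARE luciferase reporter in C3RL4 cells served as read-out. Cells received compounds together with 1 uM final retinol and incubated 6 hr at 37 C before detection reagent was added for 30 min at room temperature.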

[4] = qHTS assay to identify small molecule agonists of the retinoic acid receptor (RAR) signaling pathway (AID 1159553); settings: C3RL4 RARE luciferase reporter, agonist, 6 h; activation: at 73.3 µM (top of the series) unless noted
Summary of the method: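 C3RL4 RARE-luciferase cells were seeded at 1,000/well and grown overnight at 37 C, then exposed to compounds for 6 hr at 37 C, 5% CO2. Luciferase reagent was added and luminescence was read after 30 min at room temperature.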

[5] = qHTS assay to identify small molecule antagonists of the estrogen related receptor (ERR) signaling pathway from Tox21 library - cell viability counter screen (AID 1224834); further: nearly all actives have a fitted effect of over 30% in size; further: potency means the concentration at half of the fitted maximal effect
Summary of the method: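 ERR reporter cells, 2,000 per well, rested 6 h, then exposed to compound in DMSO for 17.5 hours at 37 C. Viability read as fluorescence after 30 min with CellTiter-Fluor.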

[6] = target: Luciferin 4-monooxygenase (Photinus pyralis) (UniProt P08659); assay: qHTS assay to identify small molecule inhibitors of firefly luciferase (AID 1224835); further: nearly all actives have a fitted effect of over 25% in size; further: potency means the concentration at half of the fitted maximal effect
Sequence of Luciferin 4-monooxygenase (Photinus pyralis) (P08659 whole entry, looked up): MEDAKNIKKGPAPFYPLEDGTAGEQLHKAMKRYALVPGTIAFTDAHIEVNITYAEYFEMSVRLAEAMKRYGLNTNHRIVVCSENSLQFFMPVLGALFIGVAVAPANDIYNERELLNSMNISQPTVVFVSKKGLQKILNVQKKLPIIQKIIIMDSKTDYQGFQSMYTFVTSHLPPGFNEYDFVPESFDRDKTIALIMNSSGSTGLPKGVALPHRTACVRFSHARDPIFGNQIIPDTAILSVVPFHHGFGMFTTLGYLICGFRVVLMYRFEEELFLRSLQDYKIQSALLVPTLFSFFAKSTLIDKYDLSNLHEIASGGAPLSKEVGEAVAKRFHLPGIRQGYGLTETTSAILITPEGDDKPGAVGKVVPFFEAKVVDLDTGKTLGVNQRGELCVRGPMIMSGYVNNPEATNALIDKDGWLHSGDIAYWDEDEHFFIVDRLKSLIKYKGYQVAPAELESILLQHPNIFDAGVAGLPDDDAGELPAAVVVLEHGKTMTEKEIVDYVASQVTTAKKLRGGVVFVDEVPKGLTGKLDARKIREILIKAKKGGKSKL
Summary of the method: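 Quantitative HTS format; KM concentrations of both substrates. Purified P. pyralis FLuc activity quantified from luminescence images.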

[7] = qHTS assay to identify small molecule agonists of the constitutive androstane receptor (CAR) signaling pathway - cell viability counter screen (AID 1224836); further: nearly all actives have a fitted effect of over 45% in size; further: potency means the concentration at half of the fitted maximal effect
Summary of the method: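 Viability read-out: CellTiter-Fluor fluorescence after 23 h compound exposure at 37 C/5% CO2 in double-stable HepG2-CYP2B6-hCAR cells, with PK11195 present at 0.75 uM final; compounds tested in 15-point titration.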

[8] = qHTS assay to identify small molecule antagonists of the constitutive androstane receptor (CAR) signaling pathway - cell viability counter screen (AID 1224837); further: nearly all actives have a fitted effect of over 45% in size; further: potency means the concentration at half of the fitted maximal effect
Summary of the method: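 HepG2 cells stably carrying hCAR and CYP2B6-2.2kb reporter, stimulated with 50 nM CITCO and compounds at 15 concentrations for 23 h at 37 C. Viability measured by CellTiter-Fluor fluorescence.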

[9] = target: Nuclear receptor subfamily 1 group I member 3 (Homo sapiens) (UniProt Q14994); assay: qHTS assay to identify small molecule antagonists of the constitutive androstane receptor (CAR) signaling pathway (AID 1224838); further: nearly all actives have a fitted effect of over 40% in size
Sequence of Nuclear receptor subfamily 1 group I member 3 (Homo sapiens) (Q14994 whole entry, looked up): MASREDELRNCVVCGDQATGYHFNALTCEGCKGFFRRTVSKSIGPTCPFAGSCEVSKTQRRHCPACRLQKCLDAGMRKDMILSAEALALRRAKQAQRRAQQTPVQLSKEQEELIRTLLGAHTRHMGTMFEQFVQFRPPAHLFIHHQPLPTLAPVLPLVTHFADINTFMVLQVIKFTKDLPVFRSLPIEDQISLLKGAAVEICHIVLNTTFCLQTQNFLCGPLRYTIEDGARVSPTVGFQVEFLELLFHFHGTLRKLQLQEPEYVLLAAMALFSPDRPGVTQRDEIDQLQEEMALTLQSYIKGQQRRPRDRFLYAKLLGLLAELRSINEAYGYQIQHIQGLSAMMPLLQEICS
Summary of the method: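 HepG2 cells stably carrying hCAR and a CYP2B6-2.2kb luciferase reporter, seeded 4 hrs before compound (15 concentrations). Stimulated with 50 nM CITCO for 24 hr at 37 C. ONE-Glo luminescence read after 30 min at room temperature.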

[10] = target: Nuclear receptor subfamily 1 group I member 3 (Homo sapiens) (UniProt Q14994); assay: qHTS assay to identify small molecule agonists of the constitutive androstane receptor (CAR) signaling pathway (AID 1224839); further: nearly all actives have a fitted effect of over 15% in size; further: potency means the concentration at half of the fitted maximal effect
Summary of the method: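 Luminescence read-out (ONE-Glo, 30 min, room temperature) from double-stable HepG2-CYP2B6-hCAR cells exposed 24 h to 15-point compound series in presence of 0.75 uM PK11195 final.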

[11] = qHTS assay to identify small molecule antagonists of the estrogen related receptor signaling pathway with the pleiotropic PPARgamma coactivator (PGC) from Tox21 10K library - cell viability counter screen (AID 1224840; active means well fitted cell-killing curve with a large enough effect in the repeat runs, not every such curve was filed as active; further: nearly all actives have a fitted effect of over 40% in size; further: potency means the concentration at half of the fitted maximal effect)
Summary of the method: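 PGC/ERR cells (2,000/well) plated 6 h, then compound-treated for 17.5 h at 37 C. Viability measured by CellTiter-Fluor fluorescence after 30 min at 37 C, multiplexed with the pathway assay.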

[12] = target: Thyrotropin receptor (Homo sapiens) (UniProt P16473); assay: qHTS assay to identify small molecule agonists of the thyroid stimulating hormone receptor (TSHR) signaling pathway (AID 1224843; calls by dose curve; further: nearly all actives have a fitted effect of over 45% in size; further: potency means the concentration at half of the fitted maximal effect)
Sequence of Thyrotropin receptor (Homo sapiens) (P16473 whole entry, looked up): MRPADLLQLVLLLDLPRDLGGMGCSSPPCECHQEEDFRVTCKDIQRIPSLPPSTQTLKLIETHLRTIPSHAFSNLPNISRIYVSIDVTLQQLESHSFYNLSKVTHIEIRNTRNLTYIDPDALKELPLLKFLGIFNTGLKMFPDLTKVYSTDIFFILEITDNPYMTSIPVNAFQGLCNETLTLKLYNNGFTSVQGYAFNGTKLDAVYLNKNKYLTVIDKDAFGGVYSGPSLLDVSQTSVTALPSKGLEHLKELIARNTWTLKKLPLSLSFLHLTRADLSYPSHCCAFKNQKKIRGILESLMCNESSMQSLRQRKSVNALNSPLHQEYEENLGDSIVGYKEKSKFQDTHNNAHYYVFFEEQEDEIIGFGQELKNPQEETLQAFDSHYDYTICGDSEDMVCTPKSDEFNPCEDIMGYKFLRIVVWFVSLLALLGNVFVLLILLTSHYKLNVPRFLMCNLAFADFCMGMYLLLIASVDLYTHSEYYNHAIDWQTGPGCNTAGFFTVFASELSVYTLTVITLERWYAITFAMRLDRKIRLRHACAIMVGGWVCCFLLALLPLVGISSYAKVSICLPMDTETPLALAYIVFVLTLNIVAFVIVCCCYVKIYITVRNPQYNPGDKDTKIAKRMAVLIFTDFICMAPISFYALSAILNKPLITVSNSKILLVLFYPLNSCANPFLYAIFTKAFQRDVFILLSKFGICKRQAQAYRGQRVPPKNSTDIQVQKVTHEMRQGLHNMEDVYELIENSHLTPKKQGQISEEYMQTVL
Summary of the method: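 Cell line HEK293 with TSHR; density 800/well. Exposure 30 min RT. Readout HTRF cAMP (cAMP-d2/anti-cAMP-cryptate), 1 h RT before reading.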

[13] = qHTS assay to identify small molecule antagonists of the estrogen related receptor signaling pathway with the pleiotropic PPARgamma coactivator (PGC) from Tox21 10K library (AID 1224841; call rule not given here; further: actives are mostly falling curves and most rising ones were filed inactive; nearly all actives have a fitted effect of over 50% in size; further: potency means the concentration at half of the fitted maximal effect)
Summary of the method: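 PGC/ERR cell line, 2,000 cells/well, pre-incubated 6 hours at 37 C, then exposed to compounds for 18 hours at 37 C; luciferase read with One-Glo luminescence after 30 min at room temperature.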

[14] = qHTS assay to identify small molecule agonists of the estrogen related receptor signaling pathway with the pleiotropic PPARgamma coactivator (PGC) from Tox21 10K library (AID 1224842); further: nearly all actives have a fitted effect of over 15% in size; further: potency means the concentration at half of the fitted maximal effect
Summary of the method: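 PGC/ERR reporter cells (NTP line) were seeded 2,000 per well, rested 6 h at 37 C/5% CO2, then pin-dosed with compounds in DMSO for 18 h at 37 C; luciferase read by One-Glo luminescence after 30 min at room temperature.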

[15] = qHTS assay to identify small molecule antagonists of the estrogen related receptor (ERR) signaling pathway - cell viability counter screen (AID 1224818)
Summary of the method: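 ERR cells, 2,000 per well, compound added after 6 h and incubated 17.5 h at 37 C. Viability read by CellTiter-Fluor fluorescence after a further 30 min at 37 C.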

[16] = qHTS assay to identify small molecule agonists of the estrogen related receptor (ERR) signaling pathway (AID 1224820)
Summary of the method: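 ERR reporter cell line (from NTP), 2,000 cells/well, incubated 6 h before compound addition, then 18 h at 37 C. Luminescence measured 30 min after One-Glo reagent at room temperature.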

[17] = system: estrogen-related receptor alpha (ERRalpha) with PGC-1alpha coactivator, human; assay: qHTS assay to identify small molecule antagonists of the estrogen related receptor signaling pathway with the pleiotropic PPARgamma coactivator (PGC) (AID 1224821; calls by dose curve;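 further: lower luminescence signal means antagonism of PGC/ERR signalling; nearly all actives have a fitted effect of over 50% in size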)
Summary of the method: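 PGC/ERR reporter cell line, plated 6 h before compound addition, then exposed 18 h at 37 °C. Luciferase activity read by luminescence 30 min after One-Glo addition; decrease indicates antagonism.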

[18] = qHTS assay to identify small molecule antagonists of the estrogen related receptor signaling pathway with the pleiotropic PPARgamma coactivator (PGC) cell viability counter screen (AID 1224822)
Summary of the method: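 PGC/ERR cells rested 6 h, then compound-treated 17.5 h at 37 C. CellTiter-Fluor added for 30 min at 37 C, viability measured by fluorescence intensity.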

[19] = qHTS assay to identify small molecule agonists of the estrogen related receptor signaling pathway with the pleiotropic PPARgamma coactivator (PGC) (AID 1224823)
Summary of the method: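 PGC/ERR reporter cells seeded 6 h, then exposed to compounds (23 nL in DMSO) for 18 h at 37 C. One-Glo luciferase luminescence read after 30 min at room temperature.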

[20] = qHTS assay to identify small molecule antagonists of the estrogen related receptor (ERR) signaling pathway (AID 1224819)
Summary of the method: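 ERR reporter cell line (NTP) plated at 2,000 cells/well, settled 6 h at 37C/5% CO2, then exposed to LOPAC compounds for 18 h at 37C. One-Glo luciferase luminescence read after 30 min at room temperature.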
On the % scale 0 is the no-effect control and ±100 the full control effect.

COC(=O)CC(=O)OC
inactive: Potency [1] | Potency [2] | Potency [3] | Potency [4] | Potency [5] | Potency [6] | Potency [7] | Potency [8] | Potency [9] | Potency [10] | Potency [11] | Potency [12]

CC(C)(C)c1cccc(C(C)(C)C)c1O
inactive: Potency [1] | Potency [2] | Potency [3] | Potency [4] | Potency [5] | Potency [6] | Potency [7] | Potency [8] | Potency [10] | Potency [11] | Potency [12]

CN(C)/N=N/c1nc[nH]c1C(N)=O
inactive: Potency [1] | Potency [2] | Potency [3] | Potency [4] | Potency [5] | Potency [6] | Potency [7] | Potency [8] | Potency [11] | Potency [13] | Potency [14] | Potency [12]

Nc1ccc2c(O)cc(S(=O)(=O)O)cc2c1
inactive: Potency [1] | Potency [2] | Potency [3] | Potency [10] | Potency [14] | Potency [12]
active: Potency [5] 27.3 µM and 30.6 µM | Potency [6] 63.4 µM and 44.8 µM | Potency [7] 21.7 µM | Potency [8] 19.4 µM and 68.6 µM | Potency [13] 15.4 µM

OC[C@@H](O)[C@@H](O[C@@H]1O[C@H](CO)[C@H](O)[C@H](O)[C@H]1O)[C@H](O)[C@@H](O)CO
inactive: Potency [1] | Potency [2] | Potency [4] | Potency [5] | Potency [6] | Potency [7] | Potency [8] | Potency [9] | Potency [10] | Potency [11] | Potency [13] | Potency [14] | Potency [12]

O=C1OC2(c3ccccc31)c1cc(I)c(O)c(I)c1Oc1c2cc(I)c(O)c1I
34.8 µM (active) and inactive: Potency [3]
inactive: Potency [1] | Potency [4] | Potency [10] | Potency [14]
active: Potency [2] 27.4 µM | Potency [5] 15.5 µM [middle of 4 runs] | Potency [7] 15.5 µM [middle of 4 runs] | Potency [8] 15.4 µM [middle of 4 runs] | Potency [11] 13.7 µM and 19.6 µM and 16.6 µM | Potency [13] 15.4 µM and 15.5 µM

Cc1ccc(N)c([N+](=O)[O-])c1
inactive: Potency [1] | Potency [2] | Potency [3] | Potency [4] | Potency [5] | Potency [7] | Potency [8] | Potency [10] | Potency [11] | Potency [12]

C[C@]12CC[C@@H]3c4ccc(O)cc4CC[C@H]3[C@@H]1CC[C@@H]2O
active: Potency [5] 30.6 µM and 43.3 µM | Potency [6] 39.8 µM and 79.6 µM | Potency [10] 9.67 µM and 10.9 µM
inactive: Potency [1] | Potency [2] | Potency [4] | outcome [15] | outcome [16] | outcome [17] | outcome [18] | outcome [19] | Potency [7] | Potency [8] | Potency [9] | Potency [11] | Potency [14]

IC(I)I
48.5 µM (active) and inactive: Potency [13]
active: Potency [6] 35.5 µM and 35.6 µM
inactive: Potency [1] | Potency [2] | Potency [3] | Potency [4] | Potency [5] | Potency [7] | Potency [8] | Potency [11] | Potency [14] | Potency [12]

c1ccc2cc3ccccc3cc2c1
active: Potency [10] 19.9 µM and 21.7 µM
inactive: Potency [1] | Potency [2] | Potency [3] | Potency [5] | Potency [6] | Potency [7] | Potency [8] | Potency [11] | Potency [13] | Potency [14] | Potency [12]

C[C@]12CC[C@@H]3c4ccc(O)cc4CC[C@H]3[C@@H]1CC[C@H]2O
inactive and 27.3 µM (active): Potency [3]
inactive and 39.9 µM (active): Potency [6]
inactive: Potency [1] | Potency [2] | Potency [4] | Potency [7] | Potency [8] | Potency [11] | Potency [13] | Potency [14]

C[C@]12C=CC(=O)C=C1CC[C@H]1[C@@H]3C[C@@H](O)[C@](O)(C(=O)CO)[C@@]3(C)C[C@H](O)[C@@]12F
inactive: Potency [1] | Potency [2] | outcome [15] | outcome [20] | outcome [16] | outcome [17] | outcome [18] | outcome [19] | Potency [5] | Potency [6] | Potency [7] | Potency [8] | Potency [11] | Potency [13] | Potency [14] | Potency [12]

CNC[C@H](O)c1ccc(O)c(O)c1
inactive: Potency [1] | Potency [2] | Potency [4] | outcome [15] | outcome [20] | outcome [16] | outcome [17] | outcome [18] | outcome [19] | viability change, negative = cytotoxic [5] 2.34% [at 19 µM] | Potency [6] | Potency [7] | Potency [8] | Potency [10] | Potency [11] | Potency [13]
active: Potency [14] 1.54 µM and 1.16 µM | Potency [12] 770 nM and 2.31 µM

CC[C@]12CCCN3CCc4c(n(c5ccccc45)[C@@](O)(C(=O)OC)C1)[C@@H]32
inactive: Potency [1] | Potency [2] | Potency [3] | Potency [4] | Potency [5] | Potency [6] | Potency [7] | Potency [8] | Potency [11] | Potency [13] | Potency [14]

O=Cc1ccccc1C=O
54.5 µM (active) and inactive: Potency [5]
38.6 µM (active) and inactive: Potency [12]
inactive: Potency [1] | Potency [2] | Potency [4] | Potency [6] | Potency [11]
30.6 µM (active) and inactive: Potency [3]

FC(F)(F)C(Cl)Br (stereo unspecified)
inactive: Potency [1] | Potency [2] | Potency [3] | Potency [4] | Potency [5] | Potency [6] | Potency [7] | Potency [8] | Potency [11] | Potency [13] | Potency [14] | Potency [12]

C[N+](C)(C)CCO
inactive: Potency [1] | Potency [2] | outcome [15] | outcome [18] | Potency [5] | Potency [6] | Potency [7] | Potency [8] | Potency [10] | Potency [11] | Potency [12]

CCCCCCOCCOCCO
inactive: Potency [1] | Potency [2] | Potency [3] | Potency [4] | Potency [5] | Potency [7] | Potency [8] | Potency [11] | Potency [12]

C=C1C[C@H]2[C@@H]3C=C(C)C4=CC(=O)CC[C@]4(C)[C@H]3CC[C@]2(C)[C@@]1(OC(C)=O)C(C)=O
active: Potency [13] 31.3 µM
inactive: Potency [1] | Potency [2] | Potency [3] | Potency [4] | Potency [6] | Potency [7] | Potency [8] | Potency [10] | Potency [11] | Potency [14]
